Unmarked numbers belong to inactive results. Activity calls are given as the source filed them. Cut-off read from the data, not from the text of the source, unless noted: active = inhibition above about 28%; inactive = the rest.
Molecular target: Nuclear receptor coactivator 1 (Homo sapiens) (UniProt Q15788)
Assay: NCOA1 GAL4-fusion reporter inhibition – cell-based, luminescence, quadruplicate, confirmation (AID 588820;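 active = mean inhibition above 46.68%, the untreated control wells mean plus 3 SD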;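 note: 0% = DMSO wells and 100% = gossypol 36 µM treated wells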)
Details: HEK293 GAL4-SRC1 luciferase reporter, at 3.6 µM, hits give high values

Chain of Nuclear receptor coactivator 1 (Homo sapiens) (Q15788 whole entry, looked up, the tested form may be a part): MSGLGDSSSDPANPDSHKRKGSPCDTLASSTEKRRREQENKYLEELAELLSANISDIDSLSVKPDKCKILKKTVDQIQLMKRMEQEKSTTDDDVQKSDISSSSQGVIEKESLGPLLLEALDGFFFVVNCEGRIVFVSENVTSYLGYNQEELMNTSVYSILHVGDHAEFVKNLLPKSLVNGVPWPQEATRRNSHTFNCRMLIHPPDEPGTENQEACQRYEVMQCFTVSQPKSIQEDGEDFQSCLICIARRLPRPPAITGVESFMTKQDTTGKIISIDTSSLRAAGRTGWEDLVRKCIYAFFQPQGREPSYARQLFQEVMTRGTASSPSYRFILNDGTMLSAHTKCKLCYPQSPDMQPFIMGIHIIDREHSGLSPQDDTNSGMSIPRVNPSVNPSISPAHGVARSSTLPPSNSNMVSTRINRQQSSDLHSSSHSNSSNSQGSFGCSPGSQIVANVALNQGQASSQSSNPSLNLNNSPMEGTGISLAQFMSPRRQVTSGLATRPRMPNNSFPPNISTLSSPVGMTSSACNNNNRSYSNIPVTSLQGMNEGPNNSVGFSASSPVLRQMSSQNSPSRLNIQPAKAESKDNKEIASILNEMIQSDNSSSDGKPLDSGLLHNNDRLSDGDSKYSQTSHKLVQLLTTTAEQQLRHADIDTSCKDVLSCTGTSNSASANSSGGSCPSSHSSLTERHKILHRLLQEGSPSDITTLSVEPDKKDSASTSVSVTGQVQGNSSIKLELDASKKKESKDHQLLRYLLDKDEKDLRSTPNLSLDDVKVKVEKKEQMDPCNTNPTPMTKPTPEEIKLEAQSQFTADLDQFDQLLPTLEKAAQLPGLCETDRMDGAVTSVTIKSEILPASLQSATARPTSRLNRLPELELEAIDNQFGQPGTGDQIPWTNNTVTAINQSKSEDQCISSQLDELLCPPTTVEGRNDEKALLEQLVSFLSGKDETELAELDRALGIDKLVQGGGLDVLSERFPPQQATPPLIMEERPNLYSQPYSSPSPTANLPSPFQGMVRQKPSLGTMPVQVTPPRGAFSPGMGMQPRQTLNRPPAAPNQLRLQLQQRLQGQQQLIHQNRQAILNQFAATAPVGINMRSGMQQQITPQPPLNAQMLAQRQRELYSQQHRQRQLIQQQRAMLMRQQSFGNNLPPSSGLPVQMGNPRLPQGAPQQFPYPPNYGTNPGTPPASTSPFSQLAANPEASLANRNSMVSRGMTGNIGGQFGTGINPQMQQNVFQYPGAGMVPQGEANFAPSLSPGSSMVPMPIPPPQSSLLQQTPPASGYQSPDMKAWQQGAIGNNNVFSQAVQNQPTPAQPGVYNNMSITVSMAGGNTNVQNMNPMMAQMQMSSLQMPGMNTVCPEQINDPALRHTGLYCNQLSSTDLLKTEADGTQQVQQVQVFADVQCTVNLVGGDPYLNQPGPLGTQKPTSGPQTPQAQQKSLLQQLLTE

Compound	inhibition [%]
CCN(CC)C1=NC(=[N+](CC)CC)c2ccccc21	9.91
O=Cc1cn(Cc2cccc([N+](=O)[O-])c2)c2ccccc12	39.9
Cc1ccc2c(C)c3ccc4ccccc4c3c[n+]2c1	17.2
COc1ccc(-n2nnnc2C(c2cccc(OC)c2OC)N2CCC(n3c(=O)[nH]c4ccccc43)CC2)cc1 (stereo not drawn)	-18.7
CCN(CC)C(=O)c1ccc(NC(=O)c2cccc(S(=O)(=O)N3CCN(Cc4ccccc4)CC3)c2)cc1	-1.69
Cc1cccc(-n2c(C)nc3ccccc3c2=O)c1C	2
CC(C)CNc1c2c(nc3ccccc13)CCC2	7.81
COc1ccc2c(c1)/C(=C/c1cnc[nH]1)C(=O)N2	13.1
CCC(C)(C)n1nnnc1CN1CCC(n2c(C)nc3cc(C(F)(F)F)ccc32)CC1	17.3
COc1cccc2c1C(=O)c1c(O)c3c(c(O)c1C2=O)CC(O)(C(C)=NO)CC3OC1CC(N)C(O)C(C)O1 (stereo not drawn)	-12.8
COc1cc2c(cc1OC)C1C(=O)c3ccc4c(c3OC1CO2)CC(C(C)C)O4 (stereo not drawn)	-30.2
COc1cccc2cc(-c3cc(=O)oc4ccc(OC(=O)N(C)C)cc34)oc12	-17.6
COc1ccc(C(c2nnnn2Cc2ccccc2)N2CCC(n3c(=O)[nH]c4ccccc43)CC2)cc1 (stereo not drawn)	-42.8
CC(C)(C)c1ccc(CSc2cnn(C(C)(C)C)c(=O)c2Cl)cc1	-34.9
N#Cc1c(Br)n(C2OC(CO)C(O)C2O)c2ncnc(N)c12 (stereo not drawn)	40.9

Tested on: not listed separately
Assay: repression of VP16-driven luciferase reporter – cell-based, luminescence, high throughput, counter-screen for SRC1 inhibitor project (AID 588824; in the data active = inhibition above about 25%)
Details: cell-based VP16 transactivation luciferase luminescence; at 3.6 µM; hits give high values

Compound	inhibition
CCN(CC)C1=NC(=[N+](CC)CC)c2ccccc21	31.1% (active)
O=Cc1cn(Cc2cccc([N+](=O)[O-])c2)c2ccccc12	30.7% (active)
Cc1ccc2c(C)c3ccc4ccccc4c3c[n+]2c1	31.6% (active)
COc1ccc(-n2nnnc2C(c2cccc(OC)c2OC)N2CCC(n3c(=O)[nH]c4ccccc43)CC2)cc1 (stereo not drawn)	3.33%
CCN(CC)C(=O)c1ccc(NC(=O)c2cccc(S(=O)(=O)N3CCN(Cc4ccccc4)CC3)c2)cc1	20.8%
Cc1cccc(-n2c(C)nc3ccccc3c2=O)c1C	9.3%
CC(C)CNc1c2c(nc3ccccc13)CCC2	17.3%
COc1ccc2c(c1)/C(=C/c1cnc[nH]1)C(=O)N2	19%
CCC(C)(C)n1nnnc1CN1CCC(n2c(C)nc3cc(C(F)(F)F)ccc32)CC1	-2.08%
COc1cccc2c1C(=O)c1c(O)c3c(c(O)c1C2=O)CC(O)(C(C)=NO)CC3OC1CC(N)C(O)C(C)O1 (stereo not drawn)	42.6% (active)
COc1cc2c(cc1OC)C1C(=O)c3ccc4c(c3OC1CO2)CC(C(C)C)O4 (stereo not drawn)	41.4% (active)
COc1cccc2cc(-c3cc(=O)oc4ccc(OC(=O)N(C)C)cc34)oc12	-14.6%
COc1ccc(C(c2nnnn2Cc2ccccc2)N2CCC(n3c(=O)[nH]c4ccccc43)CC2)cc1 (stereo not drawn)	-11.4%
CC(C)(C)c1ccc(CSc2cnn(C(C)(C)C)c(=O)c2Cl)cc1	44.7% (active)
N#Cc1c(Br)n(C2OC(CO)C(O)C2O)c2ncnc(N)c12 (stereo not drawn)	29.9% (active)

Tested on: not listed separately
Assay: StAR promoter reporter inhibitors, counter-screen for LRH-1 inverse agonist project, cell-based, luminescence, high throughput (AID 651611)
Details: StAR promoter luciferase reporter counterscreen, at 3.6 µM, hits give high values

Compound	inhibition
CCN(CC)C1=NC(=[N+](CC)CC)c2ccccc21	33.7% (active)
O=Cc1cn(Cc2cccc([N+](=O)[O-])c2)c2ccccc12	65.6% (active)
N#Cc1ccc(Cn2cc(C=O)c3ccccc32)cc1	4.87%
CCN1CCN(c2cc(N3CCCC3)c([N+](=O)[O-])cc2F)CC1	1.38%
N#CCCn1cc(C(=O)Nc2ccccc2Cl)c(-c2ccc([N+](=O)[O-])cc2)n1	16.9%
O=C1Nc2ccccc2/C1=C/c1cnc[nH]1	14.6%
Cc1ccccc1-n1c(/C=C/c2ccccn2)nc2ccccc2c1=O	35.8% (active)
Cc1ccc2c(C)c3ccc4ccccc4c3c[n+]2c1	28.1% (active)
O=[N+]([O-])c1cc(F)c(N2CCCCCC2)cc1N1CCNCC1	14.3%
CCOC(=O)c1c(C)n(CC(O)CN2CCOCC2)c2cc(Br)c(OC)cc12 (stereo not drawn)	22%
N#CCCn1cc(C(=O)Nc2ccccc2Br)c(-c2ccc([N+](=O)[O-])cc2)n1	18.4%
CCOC(=O)[C@]12Cc3c(cc(OC)c(OC)c3OC)[C@H]1N(C1CCCCC1)C(=O)c1ccccc12	45.9% (active)
COC(=O)COc1cc(C)cc2oc(=O)c3c(c12)CCCC3	3.14%
COc1ccc2c(c1)/C(=C/c1cnc[nH]1)C(=O)N2	59.4% (active)
O=c1[nH]c2ccccc2n1C1CCN(Cc2ccc(-c3[nH]c4cc5ncnc5cc4nc3-c3ccccc3)cc2)CC1	42.3% (active)
CCOC(=O)[C@]12Cc3cc(C)ccc3[C@H]1N(C1CCCCC1)C(=O)c1ccccc12	71.1% (active)
CC1CCN(C(=O)CCl)CC1	21.1%
NC(Cc1ccc(F)cc1)c1csc(Nc2ncccn2)n1 (stereo not drawn)	40.1% (active)
CN1C(=O)C(=Cc2ccc(N3CCCCCC3)cc2)C(=O)N(C)C1=O	9.79%
COc1cc2c(cc1OC)C1C(=O)c3ccc4c(c3OC1CO2)CC(C(C)C)O4 (stereo not drawn)	40.3% (active)
CCOC(=O)[C@]12Cc3cc(C)ccc3[C@H]1N(C1CCCCC1)C(=O)c1cc(OC)ccc12	63.5% (active)
CCOC(=O)[C@]12Cc3cc(OC)ccc3[C@H]1N(C1CCCCC1)C(=O)c1ccccc12	49.6% (active)
CC(=O)O[C@H]1C(=O)[C@@]2(C)C([C@H](OC(=O)c3ccccc3)[C@]3(O)C[C@H](OC(=O)[C@H](O)[C@@H](NC(=O)Cc4ccccc4)c4ccccc4)C(C)=C1C3(C)C)[C@]1(OC(C)=O)CO[C@@H]1C[C@@H]2O (stereo partly drawn)	50.1% (active)
COC(=O)C(C)Oc1cc(C)cc2oc(=O)c3c(c12)CCCC3 (stereo not drawn)	14.4%
CC(C)(C)c1ccc(CSc2cnn(C(C)(C)C)c(=O)c2Cl)cc1	28.1% (active)
CCOC(=O)[C@]12Cc3ccccc3[C@H]1N(C1CCCCC1)C(=O)c1cc(OC)ccc12	55.3% (active)
COC1/C=C/C=C(\C)Cc2cc(O)c(Cl)c(c2)N(C)C(=O)CC(OC(=O)C(C)C)C2(C)OC2C(C)C2CC1(O)NC(=O)O2 (stereo not drawn)	64.9% (active)
N#Cc1c(Br)n(C2OC(CO)C(O)C2O)c2ncnc(N)c12 (stereo not drawn)	61.8% (active)

Source: PubChem BioAssay
